In PubChem BioAssay (NCI):
The panel holds about 83,000 compounds, 20% with a hit somewhere; the sample as a whole holds those more often.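 Note: values are percent growth. 100 is the growth of untreated cells, values between 100 and 0 indicate rising inhibition; between -100 and 0 indicates cell death.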 A number with no mark means an inactive call. Activity calls are given as the source filed them. The calls were made as follows: active = growth percent below 10; inactive = the rest.

Legend:
Assay in all cases: NCI-60 one-dose screen, 48 h (100 = growth as untreated, 0 = no growth, -100 = all killed)
Settings in all cases: 10 µM unless noted
[1] = test system: T-47D breast
[2] = test system: BT-549 breast
[3] = test system: MDA-MB-435 melanoma
[4] = test system: SW-620 colon
[5] = test system: MCF7 breast
[6] = test system: HCT-116 colon
[7] = test system: HCC-2998 colon
[8] = test system: KM12 colon

Row | Structure (SMILES) | growth [1] | growth [2] | growth [3] | growth [4] | growth [5] | growth [6] | growth [7] | growth [8]
1 | Cc1ccc(-c2cn(C/C=C3\C=CN(S(=O)(=O)c4ccccc4)CC3)nn2)cc1 | 78.3% | 96.1% | 101% | 102% | 90.3% | 98% | 109% | 101%
2 | ClC1=C(Cl)C(Cl)=C(Cl)C1=Cc1ccccc1 | -26.4% (active) | -82.1% (active) | -54% (active) | -56.2% (active) | -29.3% (active) | -99% (active) | -82.8% (active) | -84.7% (active)
3 | O=C(Nc1cccnc1)c1ccc2ccc3ccc(C(=O)Nc4cccnc4)nc3c2n1 | 37.2% | 34.7% | 24.9% | 11% | 28.9% | 4.76% (active) | 3.41% (active) | 5.81% (active)
4 | O=c1c2c3c(sc2n2cnnc2n1Cc1ccccc1)CCCC3 | 38.4% | 95.7% | 113% | 113% | 96.6% | 122% | 105% | 113%
5 | C#CC(OC(=O)N(C)C)(c1ccccc1)c1ccc(F)cc1 (configuration not stated) | 100% | 111% | 120% | 107% | 113% | 105% | 86.3% | 107%
6 | C=C(C)[C@@H]1CC[C@]2(C(=O)OC)CC[C@]3(C)[C@H](CC[C@@H]4[C@@](C)(CCc5nn[nH]n5)[C@H](C(=C)C)CC[C@]43C)[C@@H]12 | -5.51% [100 µM] (active) | -12.1% [100 µM] (active) | -54% [100 µM] (active) | -19.6% [100 µM] (active) | 5.06% [100 µM] (active) | -21.5% [100 µM] (active) | -53.5% [100 µM] (active) | -43.7% [100 µM] (active)
7 | COc1ccc(C(=O)/C=C/c2ccccn2)c(O)c1 | 61.6% | 76.5% | 77.3% | 43.4% | 15.9% | 76.5% | 93.6% | 51.1%
8 | CCN=C1C=CC(=C(c2ccc(N(CC)CC)cc2)c2ccc(N(CC)CC)cc2)c2ccccc21 | -45.7% (active) | -67.2% (active) | -31.6% (active) | -42.9% (active) | -74% (active) | -45.7% (active) | -81% (active) | -86.2% (active)
9 | CC1(C)C(=NO)C(C)(C)C1=NO | 121% | 116% | 92.2% | 100% | 106% | 103% | 98% | 118%
10 | Cc1ccc(-c2cc(-c3ccc(C)cc3)nc(NCCNc3ccnc4cc(Cl)ccc34)n2)cc1 | -69.2% (active) | 57.7% | -76.4% (active) | -64.9% (active) | -77.3% (active) | -84.5% (active) | -80.2% (active) | -73% (active)
11 | C[n+]1c(-c2ccccc2)c2cc(N)ccc2c2ccccc21 | 11.9% | 0.585% (active) | 31.5% | 40.5% | 13% | 30.4% | 40.5% | 19.1%
12 | C=C(C)[C@@H]1CC[C@]2(COC(=O)c3ccccc3C(=O)O)CC[C@]3(C)[C@H](CC[C@@H]4[C@@]5(C)CC[C@H](OC(=O)c6ccccc6C(=O)O)C(C)(C)[C@@H]5CC[C@]43C)[C@@H]12 | 39.6% [100 µM] | 28.1% [100 µM] | 30.8% [100 µM] | 41.7% [100 µM] | 48.6% [100 µM] | 21.3% [100 µM] | 4.42% [100 µM] (active) | 11.8% [100 µM]
13 | O=C1Nc2ccccc2/C1=C/C(=O)c1ccc(N2CCCCC2)cc1 | 59.9% | 90.8% | 88.2% | -22.7% (active) | 68.9% | 92.7% | 105% | 90.5%
14 | CCNC(=O)N1CCc2c(Cl)c3c(c(OC)c2[C@@H]1[C@H]1OCc2c1ccc(OC)c2OC)OCCO3 | 20.5% | 55.9% | -43.4% (active) | 17.5% | 16.1% | 18.2% | 61.1% | 18.7%
